# Bioassay records (PubChem)
# Hits are enriched below; roughly 19% of the tested compounds scored in any of these assays.
# HT1080 IDH1KD tx: qHTS for induction of synthetic lethality in tumor cells producing 2HG: qHTS for the HT-1080-IDH1KD cell line. Potency, µM (titrated, usually from 46.1 µM), for inactives: at the highest dose activity, negative = toxicity, actives largely listed as cytotoxic. HT-1080 IDH1 knockdown viability, ATP luminescence, 48 h. 360,000 tested, 2% active. AID 686971, 2013;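 further: potency means the concentration at half of the fitted maximal effect; 0% = DMSO wells and -100% = cell-free medium wells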
#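 Knockdown cells (IDH1KD HT-1080) received compounds 2 h after plating at 750 cells/well and were kept 48 h at 37 °C in 5% FBS RPMI. A CellTiter-Glo luminescence read gave % activity for curve fitting.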
# IL1B secr inh: qHTS for Inhibitors of Inflammasome Signaling: IL-1-beta AlphaLISA Primary Screen; THP-1 LPS/ATP IL-1B secretion, AlphaLISA, 16 h; stronger effect = lower value; 360,000 tested, 4.7% active; AID 743279, 2014; activity change, % at 57.5 µM; in the data active means activity change below about -50%; inconclusive means mostly about -30% to -49%
#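 THP-1 cells pretreated 1 hr with compounds (up to 57.5 uM final), then stimulated with LPS (250 ng/mL final) plus ATP (1.25 mM final); secreted IL-1B measured by AlphaLISA after 16 hr, decreased signal indicating inhibition.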
# DT40 TDP1 no CPT: qHTS for Inhibitors of human tyrosyl-DNA phosphodiesterase 1 (TDP1): qHTS in cells in absence of CPT; DT40 Tdp1-/- hTDP1 cells, no CPT, ATP luminescence, 48 h; Potency, µM (highest dose often 46.2 µM), without a hit: at the highest dose activity change, negative = growth inhibition, usual class: inhibitors; 420,000 tested, 15% active; AID 686978, 2013; further: potency means the concentration at half of the fitted maximal effect; nearly all actives have a fitted effect of over 55% in size
#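 Readout: luminescence from CellTiter-Glo after 30 min in the dark at RT. Cells: DT40 Tdp1-/- with stable hTDP1, 400/well. Exposure: compounds alone, ≥48 hr, 37 °C.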
# HT1080-NT tox: qHTS for induction of synthetic lethality in tumor cells producing 2HG: qHTS for the HT-1080-NT fibrosarcoma cell line | HT-1080-NT fibrosarcoma viability, CellTiter-Glo ATP luminescence, 48 h | Potency, µM (series often up to 46.1 µM), inactives show top-dose activity, negative = less viability, hits mostly cytotoxic | 360,000 tested, 1.6% active;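 further: NT is the 2HG producing partner of a matched IDH1 knockdown line; potency means the concentration at half of the fitted maximal effect; 0% = DMSO-treated cells and -100% = media-only wells without cells; nearly all actives have a fitted effect of over 55% in size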
#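 Compounds were tested in concentration-response format on HT-1080-NT cells for 48 hours at 37 degrees C. Cell viability came from CellTiter-Glo luminescence; curves were classified by r2, response magnitude and activity.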
# DT40 TDP1 CPT: qHTS for Inhibitors of human tyrosyl-DNA phosphodiesterase 1 (TDP1): qHTS in cells in presence of CPT; AID 686979, 2013; Potency, µM (top dose mostly 46.2 µM), without a hit: at the highest dose activity change, negative = growth inhibition, most hits filed as inhibitors; chicken DT40 Tdp1-/-;hTDP1 cells + 20 nM CPT, ATP luminescence, 48 h; 420,000 tested, 12% active; further: potency means the concentration at half of the fitted maximal effect; nearly all actives have a fitted effect of over 55% in size
#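 Chicken DT40 Tdp1-/- cells stably complemented with human TDP1 were seeded at 400 cells/well in medium containing 20 nM camptothecin, exposed to pin-transferred compounds, and grown at 37 °C for at least 48 hr. Viability was read as ATP luminescence.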
# The depositor's hits bear a star; ? = inconclusive; · = no result shown; ! = not confirmed by another sample. Unless noted, the call rests on the fitted dose curve; in most records, active means well fitted curve in the direction sought with a large enough effect; inconclusive means small, poorly fitted or top-dose-only effect, or another doubt; inactive means no such curve, though single readings can be large; an effect the other way counts as inactive or inconclusive. Unless noted, on the % scale 0 is the no-effect control and ±100 the full control effect.
SMILES,HT1080 IDH1KD tx,IL1B secr inh,DT40 TDP1 no CPT,HT1080-NT tox,DT40 TDP1 CPT
Cc1ccc(CN2C(=O)N/C(=C\c3cccn3-c3cccc(C(=O)O)c3)C2=O)cc1,-6.6%,37.7,7.31µM*,-0.5%,8.2µM*
CCCCN(C)CCC(=O)Nc1ccc(OC)cc1OC,3.9%,2.2,-4.6%,3.0%,-17.0%
Nc1ncnc2c1ncn2C1OC(CO)C(O)C1O (configuration not stated),20.7%,-15.2,0.92µM*!,19.2%,1.3µM*!
CCOC(=O)CN(C(=O)COC(=O)C1(c2ccccc2)CC1)c1ccc(F)cc1,14.0%,8.1,?,-4.0%,?
FC(F)(F)c1cc(Cl)c2nc(-c3ccco3)c(Cc3ccccc3C(F)(F)F)n2c1,?,0.0,14.6µM*,-8.5%,?
O=C(Nc1ccccc1)[C@@H]1CC=C[C@@H]2CCN(Cc3ccc(Cl)c(Cl)c3)C(=O)[C@@H]21,?,?,18.4µM*,?,?
Cc1nn(C)c(C)c1NC(=S)Nc1ccc(S(=O)(=O)Nc2ncccn2)cc1,3.6%,6.2,6.8%,8.6%,0.1%
Cc1c(O)ccc2c(-c3ccccc3)cc(=O)oc12,6.9%,24.2,14.6µM*,-0.3%,13µM*
CC(C)[C@@H](CO)NC(=O)c1ccc2c3n(nc2c1)-c1ccccc1CO3,?,-9.4,?,?,?
Oc1c(C(c2ccccc2)N2CCC(O)CC2)sc2nc(-c3ccco3)nn12 (configuration not stated),·,·,-7.5%,·,-2.8%
CS(=O)(=O)N(Cc1ccccc1)c1ccc(C(=O)N2CCN(c3cccc(Cl)c3)CC2)cc1,?,?,14.1µM*,?,11.2µM*
CSc1ncc2[nH]c(C(O)c3ccccc3)nc2n1 (configuration not stated),-7.0%,33.6,10.3µM*,?,9.2µM*
O=C(NNC(=O)c1cc(-c2cccc(Br)c2)nc2ccccc12)c1csc(N2CCOCC2)n1,?,-3.2,-20.4%,-8.9%,-21.6%
Cc1ccc(NC(=O)c2ncn(CC(=O)NCc3ccc4[nH]ccc4c3)n2)cc1C,-0.8%,-4.1,-29.1%,1.3%,?
CCOc1ccccc1CNC(=O)c1cnc2sc(N3CCCC3)nn2c1=O,·,·,16.4µM*,·,14.6µM*
CCOC(=O)CSc1nc2ccccc2c(=O)n1CC1CCC(C(=O)NCc2ccco2)CC1 (configuration not stated),2.4%,0.1,23.1µM*,-12.7%,?
